# From ChEMBL document CHEMBL3988442, “University of Dundee, Small-Polar-MMV Screening Library” (2021)
# For some assays here: Potency and affinity values are given separately.
# Assays:
# Design in all cases: scale not given: direction of the effect not stated beside the values
# [1] = target: Protein translocase subunit SecA (Escherichia coli (strain K12)) (UniProt P10408); test: Assay to Identify E. coli SecA ATPase Inhibitors; format: functional; conditions: 30 µM
# [2] = target: T1, Ubiquitin-activating enzyme e1, putative (Leishmania donovani (strain BPK282A1)) (UniProt E9BSI1); test: Leishmania donovani Ubiquitin Activating Enzyme (LdE1); format: functional; conditions: 30 µM
# T1 sequence (whole entry): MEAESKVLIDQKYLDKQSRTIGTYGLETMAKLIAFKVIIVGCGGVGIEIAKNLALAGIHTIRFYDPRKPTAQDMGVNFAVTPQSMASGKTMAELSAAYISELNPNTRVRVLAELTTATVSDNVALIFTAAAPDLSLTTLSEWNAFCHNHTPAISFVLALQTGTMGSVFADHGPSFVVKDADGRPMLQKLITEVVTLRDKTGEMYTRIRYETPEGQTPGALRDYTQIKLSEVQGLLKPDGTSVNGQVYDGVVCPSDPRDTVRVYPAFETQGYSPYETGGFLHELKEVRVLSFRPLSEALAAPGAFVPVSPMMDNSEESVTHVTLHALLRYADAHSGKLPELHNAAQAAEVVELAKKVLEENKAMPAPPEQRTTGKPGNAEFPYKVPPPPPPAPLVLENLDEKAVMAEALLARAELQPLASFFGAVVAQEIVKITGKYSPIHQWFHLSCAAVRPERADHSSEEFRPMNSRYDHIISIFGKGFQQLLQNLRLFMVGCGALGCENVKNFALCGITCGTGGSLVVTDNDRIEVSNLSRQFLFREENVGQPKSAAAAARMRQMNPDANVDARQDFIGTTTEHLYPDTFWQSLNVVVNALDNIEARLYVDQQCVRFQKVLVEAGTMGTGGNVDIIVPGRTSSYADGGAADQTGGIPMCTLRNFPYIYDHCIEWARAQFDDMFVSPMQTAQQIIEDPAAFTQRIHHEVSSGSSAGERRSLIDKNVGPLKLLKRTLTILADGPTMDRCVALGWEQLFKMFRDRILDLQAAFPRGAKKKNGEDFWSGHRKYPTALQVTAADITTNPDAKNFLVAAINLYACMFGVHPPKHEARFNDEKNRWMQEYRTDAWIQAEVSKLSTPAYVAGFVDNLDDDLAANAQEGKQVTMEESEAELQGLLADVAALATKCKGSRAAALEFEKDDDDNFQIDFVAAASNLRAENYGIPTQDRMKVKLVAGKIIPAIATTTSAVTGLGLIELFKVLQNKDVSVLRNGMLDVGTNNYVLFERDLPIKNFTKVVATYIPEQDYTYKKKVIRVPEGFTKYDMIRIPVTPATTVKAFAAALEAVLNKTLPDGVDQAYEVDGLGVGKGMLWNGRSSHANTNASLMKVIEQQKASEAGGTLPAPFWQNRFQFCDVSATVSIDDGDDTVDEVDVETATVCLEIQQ
# [3] = target: AMP-activated protein kinase, AMPK (Homo sapiens) (UniProt P54646+O43741+P54619+Q9UGJ0+Q9Y478+Q13131+Q9UGI9); test: AMP-dependent Kinase enzyme assay. An in vitro enzyme assay that detects ADP turnover that is directly proportional to AMPK activity. This uses naive AMPK that is activated during the assay with MK-8722; format: functional; conditions: 30 µM
# [4] = target: Sialic acid-binding Ig-like lectin 9 (Homo sapiens) (UniProt Q9Y336); test: Hs-Siglec9 ALPHAscreen SOP 20170721; conditions: 10 µM
# Trypanosoma cruzi = test: Trypanosoma cruzi phosphomannomutase and mannose-1-phosphate guanylyltransferase assay; format: functional; conditions: 10 µM
# [5] = target: T2, Arginase-2, mitochondrial (Homo sapiens) (UniProt P78540); test: in vitro enzyme assay to detect the production of urea directly proportional to the activity of Arginase II; format: functional; conditions: 33.3 µM; note: in the data most compounds retested in dose-response had high values
# T2 sequence (whole entry): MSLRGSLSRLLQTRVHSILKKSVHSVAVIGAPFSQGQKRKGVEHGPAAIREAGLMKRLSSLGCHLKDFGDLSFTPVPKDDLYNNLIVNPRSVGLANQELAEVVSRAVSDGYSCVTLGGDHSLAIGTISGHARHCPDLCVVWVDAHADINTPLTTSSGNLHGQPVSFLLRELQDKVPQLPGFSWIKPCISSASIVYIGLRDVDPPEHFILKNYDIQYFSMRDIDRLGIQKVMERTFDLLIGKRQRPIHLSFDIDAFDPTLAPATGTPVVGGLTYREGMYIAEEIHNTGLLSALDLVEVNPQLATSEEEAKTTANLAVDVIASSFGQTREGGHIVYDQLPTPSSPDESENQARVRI
# [6] = target: T3, Proteasome subunit beta (Trypanosoma cruzi) (UniProt O96673); test: Trypanosoma cruzi proteasome chymotrypsin-like activity (TcProtChymo) assay.; note: in the data most compounds retested in dose-response had high values; format: functional; conditions: 9.37 µM
# T3 sequence (whole entry): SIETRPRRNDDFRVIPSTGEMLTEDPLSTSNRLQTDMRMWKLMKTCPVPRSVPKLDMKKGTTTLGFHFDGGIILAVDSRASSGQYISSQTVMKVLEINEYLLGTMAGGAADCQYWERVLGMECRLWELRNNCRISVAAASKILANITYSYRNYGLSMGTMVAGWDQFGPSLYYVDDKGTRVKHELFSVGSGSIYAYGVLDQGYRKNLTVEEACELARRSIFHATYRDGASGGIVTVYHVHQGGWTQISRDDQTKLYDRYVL
# Homo sapiens = species: Homo sapiens; test: To identify inhibition of the IFN signalling (Jak-Stat) pathway via expression of an eGFP reporter gene under the control of an IFN-stimulated response element (ISRE) containing MxA promoter.; format: functional; conditions: 30 µM
# [7] = target: T4, Tyrosyl-tRNA synthetase, putative (Trypanosoma cruzi (strain CL Brener)) (UniProt Q4DSP6); test: Trypanosoma cruzi tyrosyl tRNA synthetase (TcYRS) _High Tyrosine SOP; format: functional; conditions: 30 µM; note: in the data most compounds retested in dose-response had high values
# T4 sequence (whole entry): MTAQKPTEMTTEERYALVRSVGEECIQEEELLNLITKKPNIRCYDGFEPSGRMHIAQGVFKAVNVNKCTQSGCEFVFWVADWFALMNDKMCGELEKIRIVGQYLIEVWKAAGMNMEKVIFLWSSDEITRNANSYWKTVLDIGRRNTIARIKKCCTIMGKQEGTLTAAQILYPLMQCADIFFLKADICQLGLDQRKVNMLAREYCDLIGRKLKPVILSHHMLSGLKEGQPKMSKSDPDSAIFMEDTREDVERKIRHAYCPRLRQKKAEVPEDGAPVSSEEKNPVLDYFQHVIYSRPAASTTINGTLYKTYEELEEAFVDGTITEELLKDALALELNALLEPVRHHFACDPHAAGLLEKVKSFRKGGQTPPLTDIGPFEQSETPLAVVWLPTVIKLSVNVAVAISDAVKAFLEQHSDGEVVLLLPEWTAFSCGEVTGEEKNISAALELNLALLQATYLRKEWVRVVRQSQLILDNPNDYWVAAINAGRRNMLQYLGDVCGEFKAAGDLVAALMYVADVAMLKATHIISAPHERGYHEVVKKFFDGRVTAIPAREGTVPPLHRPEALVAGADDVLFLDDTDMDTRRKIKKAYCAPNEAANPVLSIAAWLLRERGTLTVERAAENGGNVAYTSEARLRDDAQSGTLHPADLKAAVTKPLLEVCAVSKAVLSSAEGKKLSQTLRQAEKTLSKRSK
# [8] = target: T4, Tyrosyl-tRNA synthetase, putative (Trypanosoma cruzi (strain CL Brener)); test: Trypanosoma cruzi tyrosyl tRNA synthetase (TcYRS) SOP; format: functional; conditions: 30 µM
# [9] = target: Chromo domain-containing protein 1 (Saccharomyces cerevisiae (strain ATCC 204508 / S288c) (Baker's yeast)) (UniProt P32657); test: ScCHD-1 Enzyme Inhibition Assay; format: functional; conditions: 30 µM; note: in the data most compounds retested in dose-response had high values
# Chain of Chromo domain-containing protein 1 (Saccharomyces cerevisiae (strain ATCC 204508 / S288c) (Baker's yeast)) (P32657 whole entry, the tested form may be a part): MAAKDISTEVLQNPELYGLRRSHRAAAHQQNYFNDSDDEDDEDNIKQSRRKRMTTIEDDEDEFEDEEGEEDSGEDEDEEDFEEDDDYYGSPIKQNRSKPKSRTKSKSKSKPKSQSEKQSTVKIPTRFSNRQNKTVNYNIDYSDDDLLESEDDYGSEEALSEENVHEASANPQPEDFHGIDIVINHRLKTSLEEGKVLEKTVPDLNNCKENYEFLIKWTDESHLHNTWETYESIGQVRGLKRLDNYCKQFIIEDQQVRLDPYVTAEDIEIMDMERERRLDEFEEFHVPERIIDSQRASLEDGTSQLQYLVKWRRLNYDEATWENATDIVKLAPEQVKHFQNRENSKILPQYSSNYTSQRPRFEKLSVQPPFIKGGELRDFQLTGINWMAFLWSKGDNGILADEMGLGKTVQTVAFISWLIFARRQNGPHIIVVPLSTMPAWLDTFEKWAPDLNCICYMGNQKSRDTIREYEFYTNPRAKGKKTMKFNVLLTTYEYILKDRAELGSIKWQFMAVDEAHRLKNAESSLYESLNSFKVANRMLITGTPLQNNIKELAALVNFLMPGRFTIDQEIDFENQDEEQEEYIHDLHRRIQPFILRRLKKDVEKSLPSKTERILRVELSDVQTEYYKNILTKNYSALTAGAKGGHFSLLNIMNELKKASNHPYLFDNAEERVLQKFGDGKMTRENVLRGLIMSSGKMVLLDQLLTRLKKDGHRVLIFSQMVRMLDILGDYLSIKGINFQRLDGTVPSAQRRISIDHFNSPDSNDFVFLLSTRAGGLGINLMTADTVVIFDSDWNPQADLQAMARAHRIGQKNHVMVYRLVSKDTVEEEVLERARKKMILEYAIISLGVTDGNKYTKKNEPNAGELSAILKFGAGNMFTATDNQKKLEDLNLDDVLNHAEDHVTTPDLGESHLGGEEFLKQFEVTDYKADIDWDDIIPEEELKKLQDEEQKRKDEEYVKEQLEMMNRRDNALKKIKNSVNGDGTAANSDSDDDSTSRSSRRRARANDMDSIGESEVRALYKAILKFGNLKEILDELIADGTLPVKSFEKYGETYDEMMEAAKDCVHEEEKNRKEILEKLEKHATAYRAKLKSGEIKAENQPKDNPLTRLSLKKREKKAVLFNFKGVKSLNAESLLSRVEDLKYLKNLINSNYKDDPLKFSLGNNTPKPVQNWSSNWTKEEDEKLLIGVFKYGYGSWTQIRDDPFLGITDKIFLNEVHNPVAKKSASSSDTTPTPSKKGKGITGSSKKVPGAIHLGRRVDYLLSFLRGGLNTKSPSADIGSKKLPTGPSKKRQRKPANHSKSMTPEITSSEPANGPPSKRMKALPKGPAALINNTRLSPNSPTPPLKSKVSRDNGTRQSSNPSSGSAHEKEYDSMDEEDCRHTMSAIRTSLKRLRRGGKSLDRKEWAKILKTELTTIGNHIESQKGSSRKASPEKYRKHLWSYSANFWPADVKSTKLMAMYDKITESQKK
# Chain of Sialic acid-binding Ig-like lectin 9 (Homo sapiens) (Q9Y336 whole entry): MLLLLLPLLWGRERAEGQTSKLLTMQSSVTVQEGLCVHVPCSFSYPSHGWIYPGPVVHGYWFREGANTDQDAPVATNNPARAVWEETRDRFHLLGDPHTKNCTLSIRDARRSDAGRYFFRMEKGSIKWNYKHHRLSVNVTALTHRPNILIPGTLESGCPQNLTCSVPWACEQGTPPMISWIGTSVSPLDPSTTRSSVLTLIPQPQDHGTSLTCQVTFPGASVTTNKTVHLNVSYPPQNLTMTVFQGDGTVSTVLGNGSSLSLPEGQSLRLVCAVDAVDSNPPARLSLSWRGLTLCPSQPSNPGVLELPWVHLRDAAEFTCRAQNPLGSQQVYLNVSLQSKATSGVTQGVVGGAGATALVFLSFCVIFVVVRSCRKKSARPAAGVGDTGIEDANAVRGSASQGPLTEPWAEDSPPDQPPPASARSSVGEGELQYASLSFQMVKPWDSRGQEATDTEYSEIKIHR
# Chain of Protein translocase subunit SecA (Escherichia coli (strain K12)) (P10408 whole entry): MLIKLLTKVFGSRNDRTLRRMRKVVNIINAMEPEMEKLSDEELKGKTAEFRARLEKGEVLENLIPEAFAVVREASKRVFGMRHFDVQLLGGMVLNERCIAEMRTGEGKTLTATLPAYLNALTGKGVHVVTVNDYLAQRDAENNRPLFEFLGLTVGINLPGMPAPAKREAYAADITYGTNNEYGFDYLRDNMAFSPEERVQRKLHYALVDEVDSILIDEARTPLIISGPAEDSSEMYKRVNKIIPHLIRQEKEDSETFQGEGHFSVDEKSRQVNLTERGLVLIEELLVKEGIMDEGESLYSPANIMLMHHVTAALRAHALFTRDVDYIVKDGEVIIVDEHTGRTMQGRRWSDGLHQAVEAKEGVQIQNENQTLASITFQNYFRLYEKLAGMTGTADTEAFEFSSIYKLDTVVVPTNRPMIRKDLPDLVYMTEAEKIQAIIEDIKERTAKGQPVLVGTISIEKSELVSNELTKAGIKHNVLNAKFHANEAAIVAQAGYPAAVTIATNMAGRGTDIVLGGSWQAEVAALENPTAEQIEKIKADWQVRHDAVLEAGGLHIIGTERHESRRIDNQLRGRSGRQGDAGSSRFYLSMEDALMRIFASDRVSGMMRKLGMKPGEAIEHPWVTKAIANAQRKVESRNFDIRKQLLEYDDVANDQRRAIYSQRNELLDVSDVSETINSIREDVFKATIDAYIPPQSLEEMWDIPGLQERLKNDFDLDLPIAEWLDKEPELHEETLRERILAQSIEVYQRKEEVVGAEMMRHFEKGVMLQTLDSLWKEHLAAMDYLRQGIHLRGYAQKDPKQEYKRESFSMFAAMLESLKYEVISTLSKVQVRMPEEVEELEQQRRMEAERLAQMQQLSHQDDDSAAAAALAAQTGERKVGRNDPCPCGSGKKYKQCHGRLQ
SMILES,Percent Effect [1],Percent Effect [2],Percent Effect [3],Percent Effect [4],Percent Effect (Trypanosoma cruzi),Percent Effect [5],Percent Effect [6],Percent Effect (Homo sapiens),Percent Effect [7],Percent Effect [8],Percent Effect [9]
Cc1nn(C)c2c(NCc3ccccc3F)nc(C3CC3)nc12,-4.24%,13%,15.3%,12.8%,9.14%,-63.5%,20.6%,38.1%,-3.23%,13.6%,-3.61%
O=C(CCn1cccn1)N1C[C@@H]2CC[C@H](C1)N(Cc1ccccn1)C2=O,-3.32%,5.41%,-4.57%,4.2%,2.51%,0.476%,1.72%,3.77%,5.82%,14.6%,-3.35%
COCc1nc(N(C)C)ncc1C(=O)NC(C)C,-5.73%,-1.33%,4.52%,-0.683%,-3.54%,-2.99%,4.07%,-5.53%,2.12%,-2.56%,-0.879%
Cc1nn(C)c2c(NCCCn3cccn3)ncnc12,-1.47%,9.33%,2.34%,-1.8%,3.34%,-3.35%,21.6%,-12.4%,2.12%,15.4%,-7.78%
COc1ccc(C2=CCN(C(=O)C3CCCN(C(N)=O)C3)CC2)cc1 (configuration not stated),-3.88%,7.89%,4.4%,-4.74%,7.75%,-2.52%,12.9%,2.88%,6.4%,18.5%,-7.24%
Cc1cccc2cc(CNCCCN3CCOCC3)c(=O)[nH]c12,-7.31%,17.6%,-2.19%,3.5%,6.13%,-2.09%,11.2%,2.24%,3.23%,14.3%,-27.6%
NC(=O)N1CCC2(CC1)CN(c1ccsc1)C(=O)CO2,-5.13%,10.7%,4.87%,0.623%,-7.68%,-3.96%,-2.38%,11%,-3.19%,-1.28%,-2.23%
COc1cccc(C(=O)NS(=O)(=O)c2cccc(C#N)c2)c1OC,-5.72%,10.8%,-6.64%,1.98%,1.58%,2.4%,-0.539%,0.367%,1.98%,13.4%,3.98%
Cc1ccc(NC2CCN(C(=O)c3c(C)noc3C)CC2)nn1,-4.36%,13.2%,0.922%,9.85%,7.33%,-0.766%,3.68%,-4.46%,3.43%,12.2%,-7.4%
Cc1c(C)n(Cc2ccncc2)c2nc3c(c(N)c12)CCCCC3,-2.06%,6.67%,9.29%,1.27%,9.43%,-1.94%,15.3%,43.7%,3.17%,12.8%,-10.9%
Cc1nc(CN(C)C2CCN(CC(=O)N3CCOCC3)C2)no1 (configuration not stated),-3.5%,18.9%,-5.27%,-3.82%,-3.62%,-3.14%,1.98%,1.74%,5.94%,18.3%,-3.28%
Cc1ccc(S(=O)(=O)N2C[C@@H]3C[C@@H](NC(=O)C(C)(C)C)[C@@H]3C2)cc1,-5.99%,14.9%,5.25%,4.69%,2.77%,-3.48%,12.3%,2.6%,3.23%,9.09%,-22.4%
O=C(c1cscn1)N1CCC2(CCN(Cc3nccs3)C2)CC1,-1.95%,2.7%,2.22%,3.97%,0.293%,-6.05%,16.4%,-17.2%,1.08%,5.13%,5.03%
Cc1cnn(CCC(=O)N2CCN(c3ncccc3Cl)CC2)c1,-2.22%,3.8%,10.2%,2%,-4.21%,1.94%,10.3%,18.8%,1.04%,2.53%,-5.44%
Cc1ncsc1C(=O)N(C)CCc1ccncc1,-2.19%,2.63%,9.05%,3.98%,-0.564%,0%,-1.84%,16.7%,2.45%,4.88%,5.09%
CC1=N[C@@]2(CC[C@@H]3CN(S(=O)(=O)N(C)C)C[C@@H]32)C(=O)N1CC(C)C,1.29%,8.11%,2.53%,-13.6%,-6.75%,4.78%,13.3%,6.52%,5.41%,10.3%,-5.11%
CCN(CC)C(=O)c1ccn(COc2ccccc2)n1,-2.87%,-4%,2.57%,5.83%,4.32%,-2.99%,8.5%,1.5%,5.29%,10.3%,-0.306%
CCOc1ccccc1-c1noc(CN(C)Cc2cnn(C)c2)n1,1.46%,8.11%,-5.04%,7.46%,-2.12%,-4.76%,11.9%,4.5%,4.76%,9.76%,-1.75%
Cc1cc(=O)n(CC(=O)NCC2CCCO2)c(-c2ccc(F)cc2)n1 (configuration not stated),-8.1%,0%,1.45%,-2.38%,-3.83%,2.76%,7.49%,22.5%,-1.07%,-3.7%,3.12%
COc1ccc(NC(=O)Cn2nc(C)c(C)cc2=O)cc1OC,-0.134%,0%,-0.466%,23.4%,5.79%,20.5%,8.97%,2.79%,0.529%,9.76%,-7.49%
CS(=O)(=O)c1ccc(CNC(=O)N2CCC(C(N)=O)C2)cc1 (configuration not stated),-5.24%,25.3%,-8.85%,3.98%,8.78%,-3.04%,14.2%,0.909%,8.37%,26.6%,-5.74%
CC(C(=O)NCCOc1cccc(Cl)c1)n1cncn1 (configuration not stated),-1.19%,17.7%,-0.802%,-7.8%,2.55%,3.42%,7.94%,-10.4%,-2.46%,13.9%,-5.29%
